Test results from PubChem BioAssay (EPA / NIEHS).
Results filed as inconclusive are left out. The source made the active and inactive calls. How the source made its calls: active means hit-call score of the fitted dose curve at least 0.9, where 1 is the maximum; inconclusive means response in the unintended direction; inactive means score below 0.9.

These compounds were tested against Retinoic acid receptor alpha (Homo sapiens) (UniProt P10276) (assay: NVS_NR_hRAR_Antagonist: NovaScreen (NVS) Nuclear Receptor Binding Assay for human Retinoic Acid Alpha Receptor Antagonism (RAR) (AID 2283358)).
Procedure, shortened: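 Read-out: time-resolved FRET binding signal, 2 h post-dose, cell-free extracted protein. Antagonism scored as signal loss versus DMSO negative control. Primary single-concentration screen at 25 uM in duplicate; concentration series for actives.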

Chain of Retinoic acid receptor alpha (Homo sapiens) (P10276 whole entry, looked up): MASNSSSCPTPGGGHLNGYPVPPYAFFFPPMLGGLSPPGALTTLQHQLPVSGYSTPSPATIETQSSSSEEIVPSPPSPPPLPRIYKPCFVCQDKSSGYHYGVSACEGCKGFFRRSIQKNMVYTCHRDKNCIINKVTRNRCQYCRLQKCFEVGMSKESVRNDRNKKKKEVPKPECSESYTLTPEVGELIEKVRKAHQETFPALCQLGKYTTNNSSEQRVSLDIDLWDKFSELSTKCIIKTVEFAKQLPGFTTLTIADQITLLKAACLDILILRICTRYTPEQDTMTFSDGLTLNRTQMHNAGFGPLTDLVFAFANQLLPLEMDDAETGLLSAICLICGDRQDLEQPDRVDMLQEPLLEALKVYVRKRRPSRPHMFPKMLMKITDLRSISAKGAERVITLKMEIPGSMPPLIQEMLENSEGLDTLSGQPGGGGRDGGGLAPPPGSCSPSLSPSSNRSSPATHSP

| Compound | outcome | AC50 |
| --- | --- | --- |
| Cc1ccc(S(=O)(=O)Oc2ccc(N=Nc3ccc(-c4ccc(N=Nc5c(O)ccc6cc(S(=O)(=O)O)cc(S(=O)(=O)O)c56)c(C)c4)cc3C)cc2)cc1 | inactive | – |
| CCCCCCCCC=CCCCCCCCC1=NCCN1CCO | – | 25 µM (active) |
| CCCCCCCCCCCCCCN(CCO)CCO | inactive | – |

These compounds were tested against Retinoic acid receptor alpha (Homo sapiens) (UniProt P10276) (assay: NVS_NR_hRARa_Agonist: NovaScreen (NVS) Nuclear Receptor Binding Assay for human Retinoic Acid Alpha Receptor Agonism (RAR) (AID 2283361)).
Procedure, shortened: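 TR-FRET signal, 2 h post-dosing; cell-free extracted protein; DMSO = baseline, positive fitting direction; 25 uM single-point duplicate, then concentration series for actives.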

| Compound | outcome | AC50 |
| --- | --- | --- |
| [O-]n1ccccc1=S.[O-]n1ccccc1=S.[Zn+2] | inactive | – |
| O=C(CC(=O)c1ccccc1)c1ccccc1 | inactive | – |
| Cc1cc(S(=O)(=O)O)ccc1N=Nc1c(O)ccc2ccccc12 | – | 23.5 µM (active) |
| CCCCC(CC)COC(=O)c1ccc(O)cc1 (configuration not stated) | inactive | – |

These compounds were tested against human Thyroid Receptor Alpha (TRa), THRA (gene 7067) (UniProt P10827) (assay: NVS_NR_hTRa_Antagonist: NovaScreen (NVS) Nuclear Receptor Binding Assay for human Thyroid Receptor Alpha Antagonism (TRa) (AID 2283362);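 further: activity is loss of signal relative to DMSO baseline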).
Procedure, shortened: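 In this biochemical format, receptor protein is dosed with chemical and read after 1 hour via AlphaLISA. Decreases from the DMSO baseline indicate antagonist activity; screening used 25 uM in duplicate before concentration-response confirmation.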

Chain of human Thyroid Receptor Alpha (TRa), THRA (gene 7067) (P10827 whole entry, looked up): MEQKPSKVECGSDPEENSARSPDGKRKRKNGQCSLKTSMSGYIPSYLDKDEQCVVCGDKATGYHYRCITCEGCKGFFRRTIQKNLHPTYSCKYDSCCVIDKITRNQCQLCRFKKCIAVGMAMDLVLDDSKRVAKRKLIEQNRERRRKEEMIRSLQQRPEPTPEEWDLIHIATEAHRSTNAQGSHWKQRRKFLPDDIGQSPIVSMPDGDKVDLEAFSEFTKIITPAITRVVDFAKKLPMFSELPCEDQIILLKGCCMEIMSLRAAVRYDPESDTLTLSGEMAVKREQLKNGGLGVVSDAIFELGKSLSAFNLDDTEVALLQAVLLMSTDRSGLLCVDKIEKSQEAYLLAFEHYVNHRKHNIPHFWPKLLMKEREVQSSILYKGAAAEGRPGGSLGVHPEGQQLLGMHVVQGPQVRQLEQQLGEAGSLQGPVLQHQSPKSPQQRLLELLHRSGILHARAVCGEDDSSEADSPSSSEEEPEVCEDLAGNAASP

| Compound | AC50 | outcome |
| --- | --- | --- |
| Cc1ccc(S(=O)(=O)Oc2ccc(N=Nc3ccc(-c4ccc(N=Nc5c(O)ccc6cc(S(=O)(=O)O)cc(S(=O)(=O)O)c56)c(C)c4)cc3C)cc2)cc1 | 3.09 µM (active) | – |
| [O-]n1ccccc1=S.[O-]n1ccccc1=S.[Zn+2] | 1.1 µM (active) | – |
| Nc1ccc(N)c2c1C(=O)c1ccccc1C2=O | – | inactive |
| Cc1cc(S(=O)(=O)O)ccc1N=Nc1c(O)ccc2ccccc12 | 17.6 µM (active) | – |
| CC(CN=Cc1ccccc1O)N=Cc1ccccc1O (configuration not stated) | – | inactive |
| Nc1ccc2cc(S(=O)(=O)O)cc(O)c2c1N=Nc1ccccc1C(F)(F)F | 20 µM (active) | – |
| OC[C@H]1O[C@@H]2O[C@H]3[C@H](O)[C@@H](O)[C@@H](O[C@H]4[C@H](O)[C@@H](O)[C@@H](O[C@H]5[C@H](O)[C@@H](O)[C@@H](O[C@H]6[C@H](O)[C@@H](O)[C@@H](O[C@H]7[C@H](O)[C@@H](O)[C@@H](O[C@H]8[C@H](O)[C@@H](O)[C@@H](O[C@H]9[C@H](O)[C@@H](O)[C@@H](O[C@H]1[C@H](O)[C@H]2O)O[C@@H]9CO)O[C@@H]8CO)O[C@@H]7CO)O[C@@H]6CO)O[C@@H]5CO)O[C@@H]4CO)O[C@@H]3CO | – | inactive |
| COc1ccccc1N=Nc1c(S(=O)(=O)O)cc2cc(S(=O)(=O)O)cc(NC(C)=O)c2c1O | 8.29 µM (active) | – |

Each compound was assayed against Glucocorticoid receptor (Homo sapiens) (UniProt P04150) (assay: NVS_NR_hGR: NovaScreen (NVS) Nuclear Receptor Binding Assay for human Glucocorticoid Receptor (GR) (AID 2283363);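 on AC50: activity is loss of specific radioligand binding signal relative to DMSO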).
Procedure, shortened: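 Filter scintillation readout of tritiated/iodinated radioligand displaced by test chemical; cell-free extracted protein; 16 h. DMSO = negative control/baseline. Duplicate single-point 25 uM screen, then concentration-response on actives.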

Chain of Glucocorticoid receptor (Homo sapiens) (P04150 whole entry, looked up): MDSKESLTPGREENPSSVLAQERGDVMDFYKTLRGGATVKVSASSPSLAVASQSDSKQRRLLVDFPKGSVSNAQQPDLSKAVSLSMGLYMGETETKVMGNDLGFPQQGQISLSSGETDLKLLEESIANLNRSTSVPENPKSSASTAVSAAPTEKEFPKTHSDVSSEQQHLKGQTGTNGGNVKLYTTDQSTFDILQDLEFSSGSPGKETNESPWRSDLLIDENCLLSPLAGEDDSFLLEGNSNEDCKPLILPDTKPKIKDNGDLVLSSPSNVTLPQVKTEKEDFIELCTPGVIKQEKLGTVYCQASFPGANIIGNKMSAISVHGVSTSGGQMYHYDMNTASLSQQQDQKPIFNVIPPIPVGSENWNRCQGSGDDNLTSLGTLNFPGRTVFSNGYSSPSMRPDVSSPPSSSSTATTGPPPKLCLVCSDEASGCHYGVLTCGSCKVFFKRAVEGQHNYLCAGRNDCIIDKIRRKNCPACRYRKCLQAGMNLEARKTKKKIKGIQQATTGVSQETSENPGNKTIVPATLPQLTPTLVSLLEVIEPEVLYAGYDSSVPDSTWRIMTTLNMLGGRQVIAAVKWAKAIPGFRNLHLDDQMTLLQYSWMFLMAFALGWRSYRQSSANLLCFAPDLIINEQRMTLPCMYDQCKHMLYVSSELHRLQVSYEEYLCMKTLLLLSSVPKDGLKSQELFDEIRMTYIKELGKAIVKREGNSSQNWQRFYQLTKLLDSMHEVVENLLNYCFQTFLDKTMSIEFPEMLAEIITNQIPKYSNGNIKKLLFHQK

| Compound | AC50 | outcome |
| --- | --- | --- |
| Cc1ccc(S(=O)(=O)Oc2ccc(N=Nc3ccc(-c4ccc(N=Nc5c(O)ccc6cc(S(=O)(=O)O)cc(S(=O)(=O)O)c56)c(C)c4)cc3C)cc2)cc1 | 0.548 µM (active) | – |
| [O-]n1ccccc1=S.[O-]n1ccccc1=S.[Zn+2] | 0.776 µM (active) | – |
| C=C1CC[C@H](O)C/C1=C/C=C1\CCC[C@]2(C)[C@@H]([C@H](C)/C=C/[C@H](C)C(C)C)CC[C@@H]12 | 25 µM (active) | – |
| CCCCCCCCC=CCCCCCCCC1=NCCN1CCO | 5.02 µM (active) | – |
| CCC(=O)O[C@@H]1C[C@H]2CC[C@]1(C)C2(C)C | – | inactive |
| Nc1ccc2cc(S(=O)(=O)O)cc(O)c2c1N=Nc1ccccc1C(F)(F)F | 5.65 µM (active) | – |
| COc1ccc(N=Nc2cc(C)c(N=Nc3ccc(S(=O)(=O)O)cc3)cc2OC)cc1 | 1.91 µM (active) | – |
| CCCCC(CC)COC(=O)c1ccc(O)cc1 (configuration not stated) | 3.11 µM (active) | – |
| CCCCCCCCCCCCCCN(CCO)CCO | 8.13 µM (active) | – |

Each compound was assayed against Nuclear receptor subfamily 1 group I member 2 (Homo sapiens) (UniProt O75469) (assay: NVS_NR_hPXR: NovaScreen (NVS) Nuclear Receptor Binding Assay for human Pregnane X Receptor (PXR) (AID 2283365);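 further: a drop in FRET signal versus DMSO baseline means the compound binds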).
Procedure, shortened: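 Read-out: TR-FRET, human PXR, 2 h post-dosing, cell-free. Loss of signal vs DMSO taken as binding activity; 25 uM primary, concentration series secondary.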

Chain of Nuclear receptor subfamily 1 group I member 2 (Homo sapiens) (O75469 whole entry, looked up): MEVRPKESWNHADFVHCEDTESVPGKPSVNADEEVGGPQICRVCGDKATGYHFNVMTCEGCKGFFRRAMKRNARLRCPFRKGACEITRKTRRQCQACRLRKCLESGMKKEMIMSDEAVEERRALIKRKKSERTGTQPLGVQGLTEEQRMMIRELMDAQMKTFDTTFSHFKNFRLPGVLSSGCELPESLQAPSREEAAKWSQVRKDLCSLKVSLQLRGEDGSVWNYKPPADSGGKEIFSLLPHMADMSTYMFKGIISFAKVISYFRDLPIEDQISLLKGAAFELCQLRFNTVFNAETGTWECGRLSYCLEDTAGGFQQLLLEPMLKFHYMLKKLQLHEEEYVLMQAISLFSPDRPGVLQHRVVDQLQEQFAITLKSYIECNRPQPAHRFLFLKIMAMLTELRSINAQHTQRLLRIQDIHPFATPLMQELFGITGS

| Compound | AC50 | outcome |
| --- | --- | --- |
| Cc1ccc(S(=O)(=O)Oc2ccc(N=Nc3ccc(-c4ccc(N=Nc5c(O)ccc6cc(S(=O)(=O)O)cc(S(=O)(=O)O)c56)c(C)c4)cc3C)cc2)cc1 | 0.701 µM (active) | – |
| C=C1CC[C@H](O)C/C1=C/C=C1\CCC[C@]2(C)[C@@H]([C@H](C)/C=C/[C@H](C)C(C)C)CC[C@@H]12 | 12 µM (active) | – |
| COc1ccc(N=Nc2cc(C)c(N=Nc3ccc(S(=O)(=O)O)cc3)cc2OC)cc1 | 8.57 µM (active) | – |
| OC[C@H]1O[C@@H]2O[C@H]3[C@H](O)[C@@H](O)[C@@H](O[C@H]4[C@H](O)[C@@H](O)[C@@H](O[C@H]5[C@H](O)[C@@H](O)[C@@H](O[C@H]6[C@H](O)[C@@H](O)[C@@H](O[C@H]7[C@H](O)[C@@H](O)[C@@H](O[C@H]8[C@H](O)[C@@H](O)[C@@H](O[C@H]9[C@H](O)[C@@H](O)[C@@H](O[C@H]1[C@H](O)[C@H]2O)O[C@@H]9CO)O[C@@H]8CO)O[C@@H]7CO)O[C@@H]6CO)O[C@@H]5CO)O[C@@H]4CO)O[C@@H]3CO | 4.18 µM (active) | – |
| CCCCC(CC)COC(=O)c1ccc(O)cc1 (configuration not stated) | – | inactive |
| CC(C)c1ccccc1O | – | inactive |
| CCc1ccc(O)cc1 | – | inactive |
| CCCCCCCCCCCCCCN(CCO)CCO | – | inactive |
